Key:
Assay in all cases: log2 ratio of Biotin-Ahx-Ub-VS probe labelling (fragment/DMSO); higher = less target engagement (more negative = stronger competition), active = hit call of the paper (q ≤ 0.05, log2 ratio ≤ -1)
Conditions in all cases: compound concentration: 200 uM; treatment time: 3 h
USP19 = target: T1, USP19 (UniProt O94966)
T1 sequence (whole entry): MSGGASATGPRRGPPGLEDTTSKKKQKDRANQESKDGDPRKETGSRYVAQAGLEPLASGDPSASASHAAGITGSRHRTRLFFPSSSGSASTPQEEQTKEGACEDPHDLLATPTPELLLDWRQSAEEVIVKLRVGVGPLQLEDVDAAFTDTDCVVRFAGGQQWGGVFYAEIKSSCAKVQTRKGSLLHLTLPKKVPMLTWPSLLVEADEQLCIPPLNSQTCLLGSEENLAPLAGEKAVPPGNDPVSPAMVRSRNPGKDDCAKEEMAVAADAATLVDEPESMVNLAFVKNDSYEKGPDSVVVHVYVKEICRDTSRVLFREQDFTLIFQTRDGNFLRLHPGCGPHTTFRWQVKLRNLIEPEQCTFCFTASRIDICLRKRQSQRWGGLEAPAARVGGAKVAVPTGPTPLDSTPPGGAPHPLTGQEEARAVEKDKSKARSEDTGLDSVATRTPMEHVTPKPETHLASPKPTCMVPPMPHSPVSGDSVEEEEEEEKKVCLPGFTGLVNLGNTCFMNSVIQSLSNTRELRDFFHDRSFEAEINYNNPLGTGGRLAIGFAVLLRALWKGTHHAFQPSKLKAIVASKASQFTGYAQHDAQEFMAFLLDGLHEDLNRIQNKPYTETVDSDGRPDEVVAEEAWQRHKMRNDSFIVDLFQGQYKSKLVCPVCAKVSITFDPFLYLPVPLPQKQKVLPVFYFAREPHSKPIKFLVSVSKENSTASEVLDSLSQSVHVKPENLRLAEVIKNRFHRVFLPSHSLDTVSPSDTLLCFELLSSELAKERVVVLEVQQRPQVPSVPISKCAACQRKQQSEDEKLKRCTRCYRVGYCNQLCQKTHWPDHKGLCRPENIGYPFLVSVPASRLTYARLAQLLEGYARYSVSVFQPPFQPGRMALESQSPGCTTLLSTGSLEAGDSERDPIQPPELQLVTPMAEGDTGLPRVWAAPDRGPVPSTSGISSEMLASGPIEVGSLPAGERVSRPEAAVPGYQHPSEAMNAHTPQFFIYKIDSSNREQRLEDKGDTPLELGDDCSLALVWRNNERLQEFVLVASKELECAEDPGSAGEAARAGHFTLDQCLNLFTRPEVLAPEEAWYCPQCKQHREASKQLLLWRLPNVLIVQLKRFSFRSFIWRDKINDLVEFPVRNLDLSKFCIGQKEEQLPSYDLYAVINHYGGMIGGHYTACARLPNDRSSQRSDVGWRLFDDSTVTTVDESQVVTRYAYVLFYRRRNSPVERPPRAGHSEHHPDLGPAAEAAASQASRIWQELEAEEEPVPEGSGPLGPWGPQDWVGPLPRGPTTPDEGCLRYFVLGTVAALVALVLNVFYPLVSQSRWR
Summary of the method: (§1)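 Values give the average log2 ratio of fragment to vehicle, assessed by unpaired t-test on global-median-normalised Spectronaut label-free quantities. Proteins needed ≥2 unique peptides. HEK293T lysate (495 µg per sample) was treated in triplicate with fragment at 200 µM or vehicle for 3 h and then with Biotin-Ahx-Ub-VS at 0.5 µM final for 1 h. Labelled DUBs were NeutrAvidin-enriched, digested and run by diaPASEF LC-MS/MS.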

USP22 = target: T2, USP22 (UniProt Q9UPT9)
T2 sequence (whole entry): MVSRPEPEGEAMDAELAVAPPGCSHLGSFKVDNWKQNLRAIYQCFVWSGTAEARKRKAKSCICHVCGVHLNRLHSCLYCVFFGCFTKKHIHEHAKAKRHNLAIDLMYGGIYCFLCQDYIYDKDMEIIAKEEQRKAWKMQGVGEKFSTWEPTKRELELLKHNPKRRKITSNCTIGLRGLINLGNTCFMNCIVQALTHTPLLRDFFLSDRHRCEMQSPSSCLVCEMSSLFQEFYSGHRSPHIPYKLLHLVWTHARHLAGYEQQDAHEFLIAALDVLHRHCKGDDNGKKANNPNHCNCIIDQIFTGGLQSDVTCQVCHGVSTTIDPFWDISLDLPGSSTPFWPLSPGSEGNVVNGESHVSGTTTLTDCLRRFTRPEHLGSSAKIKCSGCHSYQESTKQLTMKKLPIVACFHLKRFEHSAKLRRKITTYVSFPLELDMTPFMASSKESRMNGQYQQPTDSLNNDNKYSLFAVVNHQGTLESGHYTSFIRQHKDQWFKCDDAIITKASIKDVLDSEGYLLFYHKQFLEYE
Summary of the method: as §1

USP24 = USP24 (UniProt Q9UPU5)
Summary of the method: as §1

USP25 = target: T3, USP25 (UniProt Q9UHP3)
T3 sequence (whole entry): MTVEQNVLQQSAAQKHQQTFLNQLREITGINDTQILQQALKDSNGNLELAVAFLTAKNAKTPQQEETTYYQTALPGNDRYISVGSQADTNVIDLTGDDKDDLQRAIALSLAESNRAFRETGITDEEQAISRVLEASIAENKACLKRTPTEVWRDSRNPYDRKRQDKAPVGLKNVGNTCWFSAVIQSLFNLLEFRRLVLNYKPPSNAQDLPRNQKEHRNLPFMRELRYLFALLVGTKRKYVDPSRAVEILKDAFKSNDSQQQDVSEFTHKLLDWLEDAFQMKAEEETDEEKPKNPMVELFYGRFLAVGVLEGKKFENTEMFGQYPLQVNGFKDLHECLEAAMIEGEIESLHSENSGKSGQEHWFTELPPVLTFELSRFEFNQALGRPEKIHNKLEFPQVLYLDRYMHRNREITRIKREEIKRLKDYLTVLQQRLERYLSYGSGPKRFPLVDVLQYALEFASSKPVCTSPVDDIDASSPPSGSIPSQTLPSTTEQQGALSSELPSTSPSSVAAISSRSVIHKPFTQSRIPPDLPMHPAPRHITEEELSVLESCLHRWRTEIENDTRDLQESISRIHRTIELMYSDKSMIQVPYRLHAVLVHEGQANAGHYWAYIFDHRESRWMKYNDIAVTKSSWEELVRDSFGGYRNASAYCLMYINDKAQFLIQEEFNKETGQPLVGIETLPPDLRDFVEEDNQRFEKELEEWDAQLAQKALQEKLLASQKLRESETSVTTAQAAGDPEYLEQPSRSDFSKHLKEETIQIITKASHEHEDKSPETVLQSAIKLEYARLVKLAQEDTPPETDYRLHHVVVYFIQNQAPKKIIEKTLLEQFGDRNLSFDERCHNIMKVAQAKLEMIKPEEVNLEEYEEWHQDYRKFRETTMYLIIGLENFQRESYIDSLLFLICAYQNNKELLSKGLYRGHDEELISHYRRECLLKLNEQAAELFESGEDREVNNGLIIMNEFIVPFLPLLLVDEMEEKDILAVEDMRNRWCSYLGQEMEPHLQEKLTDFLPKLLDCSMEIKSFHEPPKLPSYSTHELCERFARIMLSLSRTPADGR
Summary of the method: as §1

USP28 = target: T4, USP28 (UniProt Q96RU2)
T4 sequence (whole entry): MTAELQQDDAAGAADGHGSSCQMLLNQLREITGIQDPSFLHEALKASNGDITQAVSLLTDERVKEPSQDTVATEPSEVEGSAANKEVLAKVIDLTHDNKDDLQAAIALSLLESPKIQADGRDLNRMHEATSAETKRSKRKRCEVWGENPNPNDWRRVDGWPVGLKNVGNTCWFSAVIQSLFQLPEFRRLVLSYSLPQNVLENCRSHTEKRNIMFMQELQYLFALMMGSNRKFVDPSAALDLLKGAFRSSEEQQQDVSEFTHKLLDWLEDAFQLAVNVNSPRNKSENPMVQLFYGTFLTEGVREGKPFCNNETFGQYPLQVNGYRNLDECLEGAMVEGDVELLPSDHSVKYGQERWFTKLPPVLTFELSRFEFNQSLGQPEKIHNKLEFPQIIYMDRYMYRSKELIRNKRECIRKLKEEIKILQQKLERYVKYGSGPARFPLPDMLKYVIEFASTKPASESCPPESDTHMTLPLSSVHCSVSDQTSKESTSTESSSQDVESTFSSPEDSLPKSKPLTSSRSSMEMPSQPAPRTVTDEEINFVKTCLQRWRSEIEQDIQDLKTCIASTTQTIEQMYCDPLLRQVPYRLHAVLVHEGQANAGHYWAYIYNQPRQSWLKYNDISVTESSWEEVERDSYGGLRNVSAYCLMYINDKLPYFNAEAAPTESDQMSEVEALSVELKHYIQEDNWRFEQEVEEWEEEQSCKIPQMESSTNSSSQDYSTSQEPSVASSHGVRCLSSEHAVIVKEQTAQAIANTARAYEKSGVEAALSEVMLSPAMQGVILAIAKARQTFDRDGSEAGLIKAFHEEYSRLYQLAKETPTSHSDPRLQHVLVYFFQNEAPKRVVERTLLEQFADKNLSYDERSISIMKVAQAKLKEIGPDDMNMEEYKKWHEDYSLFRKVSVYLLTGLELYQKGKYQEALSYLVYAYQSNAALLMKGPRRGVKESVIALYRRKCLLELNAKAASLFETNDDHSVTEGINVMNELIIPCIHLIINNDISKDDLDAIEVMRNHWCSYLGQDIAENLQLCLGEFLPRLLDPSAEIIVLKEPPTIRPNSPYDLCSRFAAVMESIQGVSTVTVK
Summary of the method: as §1

Measured: log2 ratio of Biotin-Ahx-Ub-VS probe labelling

Chain of USP24 (Q9UPU5 whole entry): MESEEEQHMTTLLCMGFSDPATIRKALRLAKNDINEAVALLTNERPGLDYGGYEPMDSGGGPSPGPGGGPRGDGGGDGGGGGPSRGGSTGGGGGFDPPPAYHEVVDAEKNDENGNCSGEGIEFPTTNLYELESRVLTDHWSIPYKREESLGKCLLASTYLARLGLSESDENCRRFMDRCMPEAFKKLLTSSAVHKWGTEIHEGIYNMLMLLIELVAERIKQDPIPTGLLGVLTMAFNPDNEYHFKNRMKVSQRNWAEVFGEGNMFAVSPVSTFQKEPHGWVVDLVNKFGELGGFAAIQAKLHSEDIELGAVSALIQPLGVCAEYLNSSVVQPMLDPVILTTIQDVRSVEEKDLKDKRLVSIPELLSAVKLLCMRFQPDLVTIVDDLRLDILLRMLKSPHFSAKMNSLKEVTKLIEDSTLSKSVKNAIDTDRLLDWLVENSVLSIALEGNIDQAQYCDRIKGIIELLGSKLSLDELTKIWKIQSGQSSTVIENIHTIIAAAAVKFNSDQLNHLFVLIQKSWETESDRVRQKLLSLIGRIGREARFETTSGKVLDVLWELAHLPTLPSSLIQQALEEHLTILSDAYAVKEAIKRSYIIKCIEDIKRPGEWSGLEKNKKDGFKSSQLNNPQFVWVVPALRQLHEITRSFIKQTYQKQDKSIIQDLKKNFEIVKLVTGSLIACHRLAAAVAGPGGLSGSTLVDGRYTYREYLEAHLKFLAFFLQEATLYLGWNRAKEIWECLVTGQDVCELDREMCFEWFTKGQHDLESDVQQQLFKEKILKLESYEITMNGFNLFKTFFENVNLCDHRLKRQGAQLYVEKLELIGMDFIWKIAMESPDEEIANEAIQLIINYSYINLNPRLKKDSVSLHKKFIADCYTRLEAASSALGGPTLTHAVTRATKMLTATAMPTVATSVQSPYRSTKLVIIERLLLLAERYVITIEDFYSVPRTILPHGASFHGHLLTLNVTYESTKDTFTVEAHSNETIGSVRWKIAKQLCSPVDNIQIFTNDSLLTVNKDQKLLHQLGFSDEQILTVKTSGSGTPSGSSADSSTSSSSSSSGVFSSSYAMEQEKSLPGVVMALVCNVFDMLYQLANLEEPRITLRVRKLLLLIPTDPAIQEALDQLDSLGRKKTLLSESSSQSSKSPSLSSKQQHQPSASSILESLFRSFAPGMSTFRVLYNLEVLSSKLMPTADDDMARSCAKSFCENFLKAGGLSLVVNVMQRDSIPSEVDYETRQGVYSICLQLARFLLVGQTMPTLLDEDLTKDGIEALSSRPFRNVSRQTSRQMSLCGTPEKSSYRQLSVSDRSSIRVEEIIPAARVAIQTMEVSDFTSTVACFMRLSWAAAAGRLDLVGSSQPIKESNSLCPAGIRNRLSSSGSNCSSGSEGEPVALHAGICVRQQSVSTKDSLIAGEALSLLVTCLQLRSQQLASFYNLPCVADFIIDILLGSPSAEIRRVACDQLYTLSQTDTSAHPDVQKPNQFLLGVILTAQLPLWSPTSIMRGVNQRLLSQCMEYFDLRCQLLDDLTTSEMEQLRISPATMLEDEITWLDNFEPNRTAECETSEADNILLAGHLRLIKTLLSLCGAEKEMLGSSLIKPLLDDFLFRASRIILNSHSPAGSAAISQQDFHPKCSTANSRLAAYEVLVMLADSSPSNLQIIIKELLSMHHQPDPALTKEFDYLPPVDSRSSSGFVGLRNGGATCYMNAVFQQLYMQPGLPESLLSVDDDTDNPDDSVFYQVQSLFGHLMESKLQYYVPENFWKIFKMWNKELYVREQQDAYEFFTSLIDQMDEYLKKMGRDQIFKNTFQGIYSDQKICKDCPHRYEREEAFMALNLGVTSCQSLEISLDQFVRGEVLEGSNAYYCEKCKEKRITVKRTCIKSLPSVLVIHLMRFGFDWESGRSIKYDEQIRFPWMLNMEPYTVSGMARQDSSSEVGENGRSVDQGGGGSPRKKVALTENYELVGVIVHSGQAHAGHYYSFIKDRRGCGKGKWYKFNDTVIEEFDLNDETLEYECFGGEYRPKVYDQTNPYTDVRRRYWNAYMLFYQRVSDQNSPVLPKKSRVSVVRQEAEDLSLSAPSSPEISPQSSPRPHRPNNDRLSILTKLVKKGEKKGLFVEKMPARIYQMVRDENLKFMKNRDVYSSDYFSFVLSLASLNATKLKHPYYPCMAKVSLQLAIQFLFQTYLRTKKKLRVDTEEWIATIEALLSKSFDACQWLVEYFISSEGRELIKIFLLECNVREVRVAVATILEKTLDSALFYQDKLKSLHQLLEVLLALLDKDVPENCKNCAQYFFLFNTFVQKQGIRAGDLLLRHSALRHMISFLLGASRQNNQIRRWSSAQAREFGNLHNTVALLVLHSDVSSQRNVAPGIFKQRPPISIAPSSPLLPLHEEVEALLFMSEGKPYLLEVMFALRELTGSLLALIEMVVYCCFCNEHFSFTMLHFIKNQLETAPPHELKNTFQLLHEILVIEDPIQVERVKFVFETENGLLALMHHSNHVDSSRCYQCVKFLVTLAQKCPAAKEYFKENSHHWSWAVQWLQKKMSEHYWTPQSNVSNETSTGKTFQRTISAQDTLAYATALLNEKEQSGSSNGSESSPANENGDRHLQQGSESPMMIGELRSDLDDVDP

O=C(CCl)NCc1ccc2c(c1)OCO2
inactive: USP19 -0.272 | USP22 -0.126 | USP24 -0.3 | USP25 -0.0121 | USP28 -0.566

From the supplement of paper PMC11732987, “Enantioselective OTUD7B fragment discovery through chemoproteomics screening and high-throughput optimisation” (Communications Chemistry, 2025)
